Among all 16,000 compounds or so, about 4,000 (25%) were called active. Not shown: some 26% with an inconclusive outcome. Calls follow the shape of the dose curve; as a rule, active = well fitted curve in the direction sought with a large enough effect; inconclusive = small, poorly fitted or top-dose-only effect, or effect the other way; inactive = no such curve, though single readings can be large or run the other way. These entries were drawn from the full list. Some compounds were tested as several samples or in several runs, with calls that do not always agree.
% is scaled to controls: 0 for no effect and ±100 for the full control effect.

In this assay the target is Cytochrome P450 2C9 (Homo sapiens) (UniProt P11712). Description: Cytochrome panel assay with activity outcomes. Conditions: recombinant CYP, pro-luciferin dealkylation, luminescence, p450-cyp2c9; series mostly up to 57.1 µM.
Cytochrome P450 2C9 (Homo sapiens), sequence (P11712 whole entry, looked up): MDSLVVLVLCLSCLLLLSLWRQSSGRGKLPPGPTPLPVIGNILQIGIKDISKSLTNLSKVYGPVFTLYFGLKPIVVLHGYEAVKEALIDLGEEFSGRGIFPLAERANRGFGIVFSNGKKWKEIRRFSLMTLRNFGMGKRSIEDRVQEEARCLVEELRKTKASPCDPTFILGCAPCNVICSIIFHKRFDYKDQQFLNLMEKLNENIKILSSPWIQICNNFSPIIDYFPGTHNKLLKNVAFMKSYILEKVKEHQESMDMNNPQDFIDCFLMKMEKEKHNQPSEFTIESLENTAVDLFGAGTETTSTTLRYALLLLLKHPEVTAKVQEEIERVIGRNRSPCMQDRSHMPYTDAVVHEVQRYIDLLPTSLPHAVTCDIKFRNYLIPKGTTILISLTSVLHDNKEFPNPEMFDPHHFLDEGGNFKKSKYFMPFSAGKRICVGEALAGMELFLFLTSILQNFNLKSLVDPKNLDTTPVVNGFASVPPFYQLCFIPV
`O=C(CCN1CC2CCC(CC2)C1)c1cccs1`: the activity, negative = inhibition was -7.86% [at 11.4 µM] (inactive).

Consider `C/C=C(\C)C(=O)O[C@@H]1C(C)=C2[C@H]([C@@H]1OC(=O)CCCCCCC)[C@@](C)(OC(C)=O)C[C@@H](OC(=O)CCC)[C@@]1(O)[C@H]2OC(=O)[C@]1(C)O`, for which the AC50 was 31.6 µM (active).

In the case of `O=C(O)[C@H]1[C@H](C(=O)O)[C@H]2CC[C@@H]1O2`, the activity, negative = inhibition entry is “inactive”.

Take `COc1ccc(C[C@H]2c3cc(OC)c(OC)cc3CCN2C)cc1OC`: the activity, negative = inhibition entry is “inactive”.

Consider `N=C(N)SCc1ccc(Cl)c2ccccc12` (tested in a mixture with another compound), for which the AC50 is 3.98 µM (active) and the activity, negative = inhibition is 9.59% [at 11.4 µM] (inactive).

For `CC(=O)N1CCC2(CC1)CC(=O)c1cc(OCC(=O)N3CCN(C)CC3)ccc1O2`, the activity, negative = inhibition result is “inactive”.

Turning to `CCCCn1c(N)c(C(=O)NCc2cccs2)c2nc3ccccc3nc21`, the AC50 was 14.1 µM (active).

For `C[C@H](CN(C)C)C(C#N)(c1ccccc1)c1ccccc1`, the activity, negative = inhibition was -0.348% [at 11.4 µM] (inactive).

Take `c1cncc([C@@H]2CCCCN2)c1`: the activity, negative = inhibition entry is “inactive”.

As for `CN1[C@H]2CC(=O)C[C@@H]1[C@@H](O)C2`, the activity, negative = inhibition entry is “inactive”.

On to `CN1CCC2(CC1)CCN(C(=O)Oc1ccccc1)CC2`, for which the activity, negative = inhibition entry is “inactive”.

`c1ccc2nc(N3CCNCC3)ccc2c1`: the activity, negative = inhibition result is “inactive”.

`CCCN1CCO[C@@H]2c3cc(O)ccc3OC[C@@H]21`: the activity, negative = inhibition result was “inactive”.

`NNC(N)=O`: the activity, negative = inhibition result is “inactive”.

Turning to `N#Cc1ccc(CN2CCC3(CC2)CCN(C(=O)Oc2ccccc2)CC3)cc1`, the activity, negative = inhibition entry was “inactive”.

With `Oc1ccc(CCNCc2cc3c(cc2Br)OCO3)cc1`, the activity, negative = inhibition is -10.6% [at 11.4 µM] (inactive).

As for `c1cnc(N2CC[C@@]3(CCCNC3)C2)nc1`, the activity, negative = inhibition result is “inactive”.

On to `O=c1[nH]c2ccccc2n1C1CCN(CCCC(c2ccc(F)cc2)c2ccc(F)cc2)CC1`, for which the activity, negative = inhibition entry was “inactive”.

Take `COC(=O)NC/C=C\c1nc(CC/C=C\C(=O)O[C@H]2C[C@H]3CC(=O)O[C@@H](/C=C\CC(C)C)C[C@@H]4CC[C@H](C)[C@H](C[C@@H](OC)C[C@H](C2)O3)O4)co1`: the activity, negative = inhibition was -4% [at 11.4 µM] (inactive).

With `C=C(C)[C@H]1CC[C@]2(CO)CC[C@]3(C)[C@@H](CC[C@H]4[C@@]5(C)CC[C@@H](O)C(C)(C)[C@@H]5CC[C@@]43C)[C@H]12`, the activity, negative = inhibition entry is “inactive”.

With `CN1C2CCC1CC(OC(=O)c1ccc(Cl)cc1)C2` (stereo unspecified), the activity, negative = inhibition result was “inactive”.

Consider `O=C1c2cc([N+](=O)[O-])ccc2-c2ccc3c4ccc5c6c(ccc(c7ccc1c2c73)c64)C(=O)c1cc([N+](=O)[O-])ccc1-5`, for which the activity, negative = inhibition was -26.9% [at 11.4 µM] (inactive).

Regarding `COc1ccccc1CN1CCCC2(CCN(C(=O)Oc3ccccc3)CC2)C1`, the activity, negative = inhibition result is “inactive”.

In the case of `Nc1ccc(S(=O)(=O)c2ccc(NCN3C(=O)NC(=O)C(=O)C3=O)cc2)cc1`, the activity, negative = inhibition is 7.48% [at 11.4 µM] (inactive).

In the case of `O=C(C[n+]1ccc2ccccc2c1)c1ccc2ccc3ccccc3c2c1`, the activity, negative = inhibition was 16.4% [at 11.4 µM] (inactive).

Regarding `COc1cc2c(cc1OC)[C@H](C)NCC2`, the activity, negative = inhibition entry was “inactive”.

On to `N[C@@H](Cn1ccc(=O)n(Cc2ccc(C(=O)O)cc2)c1=O)C(=O)O`, for which the activity, negative = inhibition result is “inactive”.

Take `Cc1ccccc1-c1cncnc1NCCc1cnc[nH]1`: the AC50 was 1 µM (active).

Regarding `C[C@H](NC(C)(C)C)C(=O)c1cccc(Cl)c1`, the activity, negative = inhibition result is “inactive”.

As for `CCCc1nc2ccccc2c(=O)n1-c1ccc(OC)cc1`, the AC50 was 25.1 µM (active).

For the compound `CNC[C@H](O)c1ccc(O)c(OC)c1`, the activity, negative = inhibition result is “inactive”.

For `COc1ccc(C2SCC(=O)Nc3c2c(C)nn3-c2ccccc2)cc1OC` (stereo unspecified), the AC50 is 10 µM (active).

In the case of `O=[As](O)(O)c1ccc2nc3cc([As](=O)(O)O)ccc3nc2c1`, the activity, negative = inhibition was 1.65% [at 11.4 µM] (inactive).

For `Cc1cc(Cc2cc(C)c(N)cc2N)c(N)cc1N`, the activity, negative = inhibition is -2.47% [at 11.4 µM] (inactive).

Consider `O=C(Oc1ccc([N+](=O)[O-])cc1)N1CCC(N2CCCCC2)CC1`, for which the activity, negative = inhibition result was “inactive”.

With `CC[C@@]1(c2ccc(N)cc2)CCC(=O)NC1=O`, the activity, negative = inhibition entry is “inactive”.

For `CCN(CCCl)Cc1ccccc1Br`, the activity, negative = inhibition entry was “inactive”.

Turning to `C[C@H](c1ccccc1)N1CCN([C@@H](C)c2ccccc2)CC1`, the activity, negative = inhibition is 5.45% [at 11.4 µM] (inactive).

Turning to `C[C@H](Br)CN(C[C@H](C)Br)c1ccc2c(c1)Cc1ccccc1-2`, the AC50 is 3.16 µM (active).

In the case of `N#CCCCC[N+]12CN3CN(CN(C3)C1)C2`, the activity, negative = inhibition was 6.4% [at 11.4 µM] (inactive).

As for `NCCSC(c1ccccc1)c1ccccc1`, the AC50 is 1 µM (active).

Consider `O=C(O)[C@@H]1[C@H](C(=O)O)[C@]2(Cl)C(Cl)=C(Cl)[C@@]1(Cl)C2(Cl)Cl`, for which the activity, negative = inhibition is -24.4% [at 11.4 µM] (inactive).

As for `O=[N+]([O-])c1cc([As](=O)(O)O)ccc1O`, the activity, negative = inhibition entry was “inactive”.

On to `C=CCN1CC[C@@]23c4c5ccc(O)c4O[C@H]2/C(=N\N=C2/CC[C@@]4(O)[C@H]6Cc7ccc(O)c8c7[C@@]4(CCN6CC=C)[C@@H]2O8)CC[C@]3(O)[C@@H]1C5`, for which the activity, negative = inhibition result was “inactive”.

Turning to `O=C1C=C2C=C[C@H]3C[C@@]2(O1)[C@H]1CCCCN31`, the activity, negative = inhibition was -3.6% [at 25.6 µM] (inactive).

Consider `C[C@]12N[C@@H](Cc3ccccc31)c1ccccc12`, for which the activity, negative = inhibition entry is “inactive”.

For `CCCn1c(C)c(C(=O)c2ccc3ccccc3c2)c2ccccc21`, the activity, negative = inhibition entry is “inactive”.

Take `O=C(Nc1ccccc1)N1CCCC2(CCN(C(=O)Oc3ccccc3)CC2)C1`: the activity, negative = inhibition entry was “inactive”.

As to `COc1ccc(Cc2nccc3cc(OC)c(OC)cc23)cc1OC`, the activity, negative = inhibition entry was “inactive”.

Take `CCN1CCN(Cc2cc(OC)c(OC)cc2[N+](=O)[O-])CC1`: the activity, negative = inhibition entry was “inactive”.

On to `Cn1ccnc1`, for which the activity, negative = inhibition result is “inactive”.

Consider `COc1cc(N)c(Cl)cc1C(=O)N[C@@H]1CN2CCC1CC2`, for which the AC50 was 12.6 µM (active).

In the case of `CC(C)[C@]1(O)[C@@H](OC(=O)c2ccc[nH]2)[C@]2(O)[C@@]3(C)C[C@@]4(O)O[C@@]5([C@H](O)[C@@H](C)CC[C@]35O)[C@]2(O)[C@]41C`, the activity, negative = inhibition was 13.6% [at 11.4 µM] (inactive).

For the compound `Cc1cccc([C@H](C)c2cnc[nH]2)c1C`, the AC50 is 0.2 µM (active).

For `COC(=O)[C@@]1(Cc2ccc(F)cc2)[C@H]2c3cc(C(=O)N(C)C)[nH]c3C[C@H]2CN1C(=O)c1ccccc1`, the AC50 is 10 µM (active).

For the compound `NC(N)=NCCN=C(N)N`, the activity, negative = inhibition was 3.96% [at 11.4 µM] (inactive).

Consider `NCC#Cc1ccccc1`, for which the AC50 was 10 µM (active).

On to `Ic1ccccc1CN[C@@H]1C2CCN(CC2)[C@H]1C(c1ccccc1)c1ccccc1`, for which the activity, negative = inhibition result is “inactive”.

Consider `Cc1nc2ccccc2cc1C[N+]12CN3CN(CN(C3)C1)C2`, for which the activity, negative = inhibition was 18.3% [at 11.4 µM] (inactive).

With `NC(=O)c1cc(N2CC2)c([N+](=O)[O-])cc1[N+](=O)[O-]`, the activity, negative = inhibition result is “inactive”.

Consider `CC1=C(O)C(=O)[C@H]2O[C@@H]2C1=O`, for which the activity, negative = inhibition result was “inactive”.

`COc1ccc(OC)c([C@H](O)[C@H](C)N)c1`: the activity, negative = inhibition result is “inactive”.

In the case of `O=C(C[C@H](c1ccccc1)c1c(O)c2ccccc2oc1=O)c1ccccc1`, the AC50 was 0.631 µM (active).

Take `CC[C@@H]1CN2CCc3cc(OC)c(OC)cc3[C@H]2C[C@@H]1C[C@H]1NCCc2cc(OC)c(OC)cc21`: the activity, negative = inhibition entry was “inactive”.

Take `O=C1C=CC(=O)c2c1ccc1c2ccc2ccccc21`: the AC50 was 1.26 µM (active).

Turning to `CN1CCc2cc3c(cc2[C@@H]1[C@@H]1OC(=O)c2c1ccc1c2OCO1)OCO3`, the activity, negative = inhibition result is “inactive”.

For `CCCCC/C=C\C/C=C\C/C=C\C/C=C\CCCC(=O)NCC(=O)O`, the activity, negative = inhibition result is “inactive”.

Turning to `N#Cc1ccc(CN2CC[C@@]3(CCCNC3)C2)cc1`, the activity, negative = inhibition result is “inactive”.

Consider `COCOc1ccc(Br)cc1C(=O)/C=C\c1ccc2c(c1)OCO2`, for which the AC50 is 2 µM (active).

With `Nc1ccc(CCN2CCN(c3cccc(C(F)(F)F)c3)CC2)cc1`, the activity, negative = inhibition entry is “inactive”.

As for `c1ccc(N2CCC3(CCNCC3)CC2)cc1`, the activity, negative = inhibition result was “inactive”.

For `COc1ccc2c(c1)C13CCCC[C@@H]1C(C2)N(C)CC3` (stereo partly specified), the activity, negative = inhibition entry was “inactive”.

On to `CC[C@H]1CN2CC[C@@H]1C[C@H]2[C@@H](O)c1ccnc2ccc(OC)cc12`, for which the activity, negative = inhibition result was “inactive”.

`COC1=CC(=O)O[C@@H](/C=C\c2ccccc2)C1`: the activity, negative = inhibition result is “inactive”.

As for `COc1cc([C@@H](O)CN)ccc1O`, the activity, negative = inhibition result is “inactive”.

In the case of `CCN1C[C@]2(C)CC[C@@H](O)[C@]34[C@@H]5CC6[C@@H](OC)C[C@@](O)([C@H]5[C@@H]6O)[C@@H](C[C@@H]23)[C@H]14`, the activity, negative = inhibition entry was “inactive”.

As for `Cc1c([C@@H](C)[C@H]2NC[C@H](C)C[C@@H]2O)ccc2c1C[C@@H]1[C@H]2CC=C2C[C@@H](O)CC[C@@]21C`, the activity, negative = inhibition is 2.85% [at 11.4 µM] (inactive).

As to `CCC[C@@](C)(COC(N)=O)COC(=O)NC(C)C`, the activity, negative = inhibition entry was “inactive”.

`O=C(Nc1ccc(C(F)(F)F)cc1)c1cccn(Cc2ccc3c(c2)OC(F)(F)O3)c1=O`: the AC50 is 8.91 µM (active).

`C=C1[C@@H]2CC[C@H]3[C@@]4(C)C[C@@H](O[C@@H]5O[C@H](CO)[C@H](OS(=O)(=O)O)[C@@H](OS(=O)(=O)O)[C@@H]5OC(=O)CC(C)C)C[C@@H](C(=O)O)[C@H]4CC[C@@]3(C2)[C@H]1O`: the activity, negative = inhibition was 7.32% [at 25.6 µM] (inactive).

On to `NCCCC[C@H](N[C@@H](CCc1ccccc1)C(=O)O)C(=O)N1CCC[C@H]1C(=O)O`, for which the activity, negative = inhibition result was “inactive”.

`CC(=O)Nc1ccccc1C(=O)OCc1ccc(C(=O)c2ccccc2)cc1`: the AC50 is 3.55 µM (active).

Regarding `COc1cc(C[C@H](C)N)c(OC)cc1I`, the activity, negative = inhibition result was “inactive”.

Take `COc1c2c(cc3c1OCO3)CCN(C)C2`: the activity, negative = inhibition result was “inactive”.

Turning to `O=C(c1ccccc1F)c1cn(CC(=O)N2CCOCC2)c2ccccc12`, the AC50 is 11.2 µM (active).

Consider `O=C(O)Cc1cccnc1C(=O)O`, for which the activity, negative = inhibition result is “inactive”.

As to `c1ccc(CN2CCCC3(CCNCC3)C2)cc1`, the activity, negative = inhibition result was “inactive”.

Regarding `CS(=O)(=O)N1CCC2(CC1)CN(Cc1ccncc1)C2`, the AC50 is 39.8 µM (active).

As for `NC(N)=Nc1ccc2[nH]c3c(c2c1)C[C@]1(O)[C@@H]2Cc4ccc(O)c5c4[C@]1(CCN2CC1CC1)[C@H]3O5`, the activity, negative = inhibition entry is “inactive”.

For the compound `C[C@@]12CC[C@H]3[C@H](CC=C4C[C@@H](O)CC[C@@]43C)[C@@H]1CC[C@@H]2N(CCO)CCO`, the activity, negative = inhibition is 7.98% [at 11.4 µM] (inactive).
